Results with a measured potency or affinity are listed apart. Inconclusive results are not listed. Active and inactive are the calls of the source.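 The calls were made as follows: active = signal loss with fitted half-maximal concentration at or below twice the top valid tested dose in every test run; inconclusive = runs disagree, flat 30 to 70% signal loss, or poor fit; inactive = all runs flat, opposite direction, or potency beyond limit.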

This test is described as follows: HEK293T cytotoxicity, dose response, cytotoxicity control for miR-122 modulator project, cell-based, inhibitor set, cherry-pick, set 2 (AID 720697). Conditions: HEK293T viability, CellTiter-Glo luminescence, 48 h; series mostly up to 26 µM. For orientation: In ATP-based viability assays light output follows the ATP content of the culture.
As for `CC(C)NC(=O)N1[C@H](CO)[C@@H](c2ccccc2)[C@@H]1CNC(=O)CN(C)C`, the call was inactive. The entry for `COc1cccc(CNC(=O)C[C@H]2CC[C@@H]3[C@@H](COc4ccc(NC(C)=O)cc4C(=O)N3C)O2)c1` is “inactive”. On to `C/C=C/c1ccc([C@@H]2[C@@H](CO)N(C(C)=O)[C@H]2CN(C(=O)COC)C(C)C)cc1`, for which the outcome was inactive. For `C[C@@H]1CN([C@H](C)CO)S(=O)(=O)c2ccc(C3=CCCC3)cc2O[C@@H]1CN(C)C(=O)Cc1ccncc1`, the outcome was inactive. The same measure for `CCNC(=O)Nc1ccc2c(c1)C(=O)N(C)[C@H]1CC[C@H](CC(=O)Nc3cccc(F)c3)O[C@@H]1CO2`: “inactive”; for `CN1C(=O)c2cc(NC(=O)c3cccc(F)c3)ccc2OC[C@@H]2O[C@@H](CC(=O)O)CC[C@@H]21`: “inactive”.

As to `Cc1cc(C(F)F)n2ncc(C(=O)NCCc3ccccc3Cl)c2n1`, the compound was classed as inactive. For `CCCNC(=O)C[C@@H]1CC[C@@H]2[C@@H](COc3ccc(NC(=O)Nc4ccccc4F)cc3C(=O)N2C)O1`, the outcome was inactive.

On to `CC(=O)N(C[C@@H]1N[C@@H](CO)[C@H]1c1ccc(-c2ccccc2)cc1)C(C)C`, for which the outcome was inactive.

With `CCCNC(=O)C[C@@H]1CC[C@@H]2[C@H](COc3ccc(NC(=O)c4cc(F)cc(F)c4)cc3C(=O)N2C)O1`, the result was inactive.

As to `CCCNC(=O)C[C@@H]1CC[C@H]2[C@@H](COc3ccc(NC(=O)c4ccc(C(F)(F)F)cc4)cc3C(=O)N2C)O1`, the outcome was inactive.

For `O=C(Cc1cccnc1)N1[C@@H](CO)[C@@H]2c3ccccc3NC[C@@H]21`, the outcome was inactive. Take `COC(=O)C[C@H]1CC[C@H]2[C@H](COc3ccc(NC(=O)NC(C)C)cc3C(=O)N2C)O1`: the compound was classed as inactive. With `CC(C)(C)c1cc(NCCCn2ccnc2)n2ncc(-c3ccc(Cl)cc3)c2n1`, the result was inactive. For `CCC(=O)N1[C@H](CN(C(C)C)S(C)(=O)=O)[C@@H](c2ccccc2)[C@@H]1CO`, the call was inactive. `CO[C@H]1CN(C)C(=O)c2cc(NC(=O)c3cccc(Oc4ccccc4)c3)ccc2OC[C@@H](C)NC[C@H]1C`: the compound was called inactive. Take `CNC(=O)C[C@@H]1CC[C@@H]2[C@@H](COc3ccc(NC(=O)NC(C)C)cc3C(=O)N2C)O1`: the outcome was inactive. Regarding `CN(c1ccccc1)S(=O)(=O)c1ccc(C(=O)Nc2cccc(S(=O)(=O)N3CCOCC3)c2)cc1`, the result was inactive. For the compound `CNC(=O)C[C@H]1CC[C@@H]2[C@@H](COc3ccc(NC(=O)Nc4ccc(Cl)cc4)cc3C(=O)N2C)O1`, the compound was called inactive. `C[C@H](CO)N1C[C@H](C)[C@@H](CN(C)Cc2ccc(-c3ccccc3)cc2)Oc2ncc(C#CCN(C)C)cc2C1=O`: the compound was classed as inactive. The entry for `Fc1ccc(CN2CCN(c3ncnc4scc(-c5ccc(F)cc5)c34)CC2)cc1` is “inactive”. Turning to `CO[C@@H]1CN(C)C(=O)c2ccc(NS(C)(=O)=O)cc2OC[C@H](C)N(C(=O)CN(C)C)C[C@@H]1C`, the compound was classed as inactive.

Take `O=C(CN1CCOCC1)NC[C@@H]1N[C@@H](CO)[C@@H]1c1ccc(-c2ccccc2)cc1`: the outcome was inactive. As for `COCC(=O)N(C)C[C@H]1[C@H](c2ccccc2)[C@@H](CO)N1C(=O)NC(C)C`, the result was inactive. As for `CCC(=O)N1[C@H](CN(C(C)C)S(C)(=O)=O)[C@H](c2ccccc2)[C@@H]1CO`, the compound was called inactive. Regarding `COCC(=O)N1[C@H](CO)[C@@H](c2ccccc2)[C@H]1CNC(=O)c1ccccn1`, the call was inactive.

Take `COCC(=O)N(C)C[C@H]1Oc2cc(-c3ccccc3F)ccc2S(=O)(=O)N([C@@H](C)CO)C[C@@H]1C`: the compound was called inactive. Turning to `CN1C(=O)c2cc(NC(=O)c3cccc(F)c3)ccc2OC[C@H]2O[C@H](CC(=O)NC3CCC3)CC[C@H]21`, the call was inactive. The same measure for `Cn1c(NC(=O)c2ccco2)c(-c2ccccc2Cl)c(=O)c2ccccc21`: “inactive”; for `CN1C(=O)c2cc(NC(=O)c3ccc(C(F)(F)F)cc3)ccc2OC[C@H]2O[C@H](CC(=O)NCc3ccc4c(c3)OCO4)CC[C@@H]21`: “inactive”.

On to `C/C=C/c1ccc([C@H]2[C@@H](CO)N(Cc3ccccn3)[C@@H]2CNC(=O)CC)cc1`, for which the result was inactive. `Cc1cc(C)n(C(=O)Cn2nc(C)c(Br)c2C)n1`: the compound was classed as inactive.

For the compound `CCS(=O)(=O)Nc1ccc2c(c1)C(=O)N(C)[C@@H]1CC[C@@H](CC(=O)NCCCN3CCOCC3)O[C@@H]1CO2`, the compound was classed as inactive. For `CC(=O)Nc1ccc2c(c1)C(=O)N(C)[C@@H]1CC[C@H](CC(=O)NCCCN3CCOCC3)O[C@@H]1CO2`, the outcome was inactive. The same measure for `O=C(C1CCCCC1)N1C[C@@H]2[C@H](c3ccccc31)[C@H](CO)N2Cc1ccccc1Cl`: “inactive”.

These data come from PubChem BioAssay AID720697 (Broad Institute, 2013).
